Assay results: PubChem BioAssay (NCI)
“And” between values parts separate entries of the source, which are not always exact repeats. Equal entries are not always repeated. Compounds without any hit were thinned out: in the full panel of roughly 83,000, 20% have a hit.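 A percent growth of 40 corresponds to 60% growth inhibition; 0 means no net growth; -100 means all cells died. Active threshold: below 10.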 The source made the active and inactive calls.

test system: HL-60(TB) leukemia; assay: NCI-60 one-dose screen, 48 h (100 = growth as untreated, 0 = no growth, -100 = all killed); conditions: 10 µM unless noted

| Structure (SMILES) | growth |
| --- | --- |
| O=C(CCCCCCN1CC(=O)N2[C@H](c3cc(Br)cs3)c3[nH]c4ccccc4c3C[C@H]2C1=O)NO | 4.98% (active) |
| O=C1NCCC12CCN(c1c(Cl)cncc1-c1ccc(O)cc1)CC2 | 102% (inactive) |
| OC1CCC(Oc2cccc3cnc(Nc4ccc5nc[nH]c5c4)nc23)CC1 (centres undefined) | -26.1% (active) and 9% (active) |
| N#Cc1c(-c2ccc(Cl)cc2)c(C#N)c2c(C#N)c(N)nn2c1N | 85.8% (inactive) |
| OC1CC2c3ccccc3C1c1ccccc12 (centres undefined) | 109% (inactive) |
| COC(=O)CCCNc1c(-c2c(O)c(O)cc3c(O)c(-c4c(C)cc5c(-c6nc7ccccn7c6NCCCC(=O)OC)c(O)c(O)cc5c4O)c(C)cc23)nc2ccccn12 | 91.7% (inactive) |
| O=C(NC1C(O)OC(CO)C(O)C1O)NS(=O)(=O)c1ccc(Cl)cc1 (centres undefined) | 93.4% (inactive) |
| COc1ccc(-c2[nH]nc(N)c2-c2cc(OC)c(OC)c(OC)c2)cc1 | -34.9% (active) |
| Oc1c(Cl)cc(Cl)c2ccc(Cn3cc(-c4ccc(C(F)(F)F)cc4)nn3)nc12 | -24.9% (active) |
| COc1ccc(-c2nc3ncccn3c2-c2nnc(-c3ccc(F)cc3)o2)cc1 | 91.1% (inactive) |
| Clc1ccc(-c2nnc(COc3ccc(C4=NNC(c5ccco5)C4)cc3)o2)cc1 (centres undefined) | 79.6% (inactive) |
| O=C(/C=C/CN1CCCCC1)Nc1cc2c(Nc3ccc(F)c(Cl)c3F)ncnc2cc1OCCOC(F)F | 17.9% (inactive) |
| CN1CCN(c2ccc(NC(=O)c3cncnc3Nc3ccc(OCc4ccccn4)c(Cl)c3)cc2)CC1 | -57.9% (active) |
| N=C1C(c2nc(-c3ccc(Br)cc3)cs2)=C(O)CN1CC1CCCO1 (centres undefined) | 98.3% (inactive) |
| CC1(C)[C@@H](OC(=O)CCC(=O)O)CC[C@]2(C)[C@H]3C(=O)C=C4[C@@H]5C[C@@](C)(C(=O)O)CC[C@]5(C)CC[C@@]4(C)[C@]3(C)CC[C@@H]12 | 84.9% (inactive) and -56.3% (active) |
| Nc1ccc(S(=O)(=O)O)c2ccc(N=Nc3ccc(N=Nc4ccc(S(=O)(=O)O)cc4)c4ccccc34)c(O)c12 | 70.5% (inactive) |
| N#C/C(=N\Nc1ccc(Cl)cc1)C(=O)C1CC1 | 62.8% (inactive) |
| CCn1c(SCC(=O)c2ccc(Br)cc2)nnc1-c1ccncc1 | 103% (inactive) |
| CS(=O)(=O)Nc1cccc(C(=O)NCc2ccc(N3CCOCC3)cc2)c1 | 91.9% (inactive) |
| O=C(Nc1ccc(-n2ccc3c(NC(=O)c4ccccc4)nccc32)cc1)c1ccc(N2CCOCC2)c(C(F)(F)F)c1 | 24.8% (inactive) |

| Structure (SMILES) | growth |
| --- | --- |
| CCC(C)CC(C)C(=O)c1c(O)ccn(OC)c1=O (centres undefined) | 94.6% (inactive) |
| O=C(Cn1cc(CN2CCCCCC2)nn1)Nc1ccc2c(ccn2Cc2ccccc2)c1 | 92.2% (inactive) |
| CNC(=O)Nc1ccc(-c2nc(N3CCOCC3)nc3c2cnn3C2CCOCC2)cc1 | 11.3% (inactive) |
| CC(CN(C)C)CN1c2ccccc2CCc2ccccc21 (centres undefined) | 108% (inactive) |
| CCc1ncnc2c1ccn2C(C)c1ccc(OC)c(F)c1 (centres undefined) | 31.7% (inactive) |
| COc1ccc(/C=C2\CCCC3=C2N=C2SC(C)=CN2C3c2ccc(OC)cc2)cc1 (centres undefined) | 76.2% (inactive) |
| CC[C@@]1(O)C(=O)OCc2c1cc1n(c2=O)Cc2cc3c(CN(C)C)c(O)ccc3nc2-1 | -7.06% (active) and -36.1% (active) |
| COc1cc(/C=C/c2ccccc2)cc(OC)c1 | 96.2% (inactive) |
| CCCCCC(=O)OCCC1CCCCC1 | 109% (inactive) |
| CCCCCCN(CCCCCC)C(=N)c1ccnc2ccccc12 | 43.2% (inactive) |
| CC(C)=CCC[C@](C)(O)[C@H]1CC[C@]2(C)[C@@H]1CC[C@@H]1[C@@]3(C)Cc4nccnc4C(C)(C)[C@@H]3CC[C@]12C | 67.8% (inactive) |
| COc1cccc(CNc2ccc3ncnc(Nc4ccc(F)c(Cl)c4)c3c2)c1 | 93.6% (inactive) |
| CC(C)CCNC(=O)Cn1cccc(NC(=O)OCc2ccccc2)c1=O | 103% (inactive) |
| CCc1onc(-c2ccc(OC)cc2)c1-c1ccccc1OCCN(CC)CC | 82.6% (inactive) |
| Cc1nn(-c2ccc(Cl)cc2)c(=O)n1CCn1cnc2ccccc21 | 102% (inactive) |
| Nc1nc(N)nc(N2CCCCC2)n1 | 97.9% (inactive) |
| CCCCNc1ccc(C#N)c(OCCN(CC)CC)c1 | 88.8% (inactive) |
| O=c1[nH]nnc2cc(Cl)ccc12 | 108% (inactive) and 100% (inactive) |
| CN(c1cc2ncc(=O)[nH]c2cc1NC(N)=NCc1ccc(Cl)cc1)C1CCCCC1 | 52.9% (inactive) |
